According to PubChem BioAssay (NCI):
Compounds without any hit were thinned out: in the full panel of roughly 83,000, 20% have a hit.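 Cells were grown in 96-well plates and exposed to the test compound at a single concentration for 48 hours; results are reported as percent growth, with values below 10 considered active.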 Calls of active or inactive are those of the source.

How the values were obtained:
Test in all cases: NCI-60 one-dose screen, 48 h (100 = growth as untreated, 0 = no growth, -100 = all killed)
NCI-H23 lung = details: 10 µM unless noted
NCI-H226 lung = details: 10 µM unless noted
NCI-H322M lung = details: 10 µM unless noted
HOP-62 NSCLC = details: 10 µM unless noted
NCI-H460 lung = details: 10 µM unless noted
HOP-92 NSCLC = details: 10 µM
NCI-H522 lung = details: 10 µM unless noted
A549/ATCC NSCLC = details: 10 µM unless noted
786-0 renal = details: 10 µM unless noted
COLO 205 colon = details: 10 µM unless noted
DU-145 prostate = details: 10 µM unless noted
K-562 leukemia = details: 10 µM unless noted
MALME-3M melanoma = details: 10 µM unless noted
MDA-MB-231 breast = details: 10 µM unless noted
RXF 393 renal = details: 10 µM unless noted
SF-268 CNS = details: 10 µM unless noted
SF-295 CNS = details: 10 µM unless noted
SF-539 CNS = details: 10 µM unless noted
UACC-257 melanoma = details: 10 µM unless noted

Measured: growth

Cc1cc2nc(C(Cl)Cl)nc(-c3cccs3)n2n1
active: NCI-H322M lung -20.6% | HOP-62 NSCLC -2.2% | NCI-H460 lung -39% | HOP-92 NSCLC -10.8% | A549/ATCC NSCLC -23.5% | COLO 205 colon -44.3% | DU-145 prostate -26.5% | RXF 393 renal -52.9% | SF-295 CNS -9.21%
inactive: NCI-H23 lung 10.5% | NCI-H226 lung 86.7% | NCI-H522 lung 46.8% | 786-0 renal 77.5% | K-562 leukemia 35.3% | MALME-3M melanoma 39.7% | MDA-MB-231 breast 11.2% | SF-268 CNS 28.9% | SF-539 CNS 17.5% | UACC-257 melanoma 33.1%

O=[N+]([O-])c1cc(/C=N/Nc2nc(N/N=C/c3ccc(Cl)c([N+](=O)[O-])c3)nc(N3CCCCC3)n2)ccc1Cl
inactive: NCI-H23 lung 81.8% | NCI-H226 lung 61.4% | NCI-H322M lung 71.3% | HOP-62 NSCLC 43.7% | NCI-H460 lung 98.7% | HOP-92 NSCLC 123% | NCI-H522 lung 51.9% | A549/ATCC NSCLC 111% | 786-0 renal 109% | COLO 205 colon 100% | DU-145 prostate 29.6% | K-562 leukemia 31.7% | MALME-3M melanoma 101% | MDA-MB-231 breast 48.3% | RXF 393 renal 99.9% | SF-268 CNS 64.9% | SF-295 CNS 93.2% | SF-539 CNS 36.3% | UACC-257 melanoma 51.1%

O=C(Cn1cc(-c2ccccc2)nn1)Nc1nc(-c2ccc(Cl)cc2)cs1
inactive: NCI-H23 lung 97.7% | NCI-H226 lung 106% | NCI-H322M lung 100% | HOP-62 NSCLC 108% | NCI-H460 lung 109% | HOP-92 NSCLC 130% | NCI-H522 lung 88.2% | A549/ATCC NSCLC 103% | 786-0 renal 88.6% | COLO 205 colon 117% | DU-145 prostate 108% | K-562 leukemia 98% | MALME-3M melanoma 90.4% | MDA-MB-231 breast 104% | RXF 393 renal 135% | SF-268 CNS 113% | SF-295 CNS 77.7% | SF-539 CNS 108% | UACC-257 melanoma 98.9%

O=C1CCCc2nc(Nc3ccc(S(=O)(=O)Nc4ccc([N+](=O)[O-])cc4)cc3)ncc21
inactive: NCI-H23 lung 102% | NCI-H226 lung 109% | NCI-H322M lung 106% | HOP-62 NSCLC 111% | NCI-H460 lung 103% | HOP-92 NSCLC 121% | NCI-H522 lung 87.7% | A549/ATCC NSCLC 104% | 786-0 renal 99.9% | COLO 205 colon 121% | DU-145 prostate 105% | K-562 leukemia 92.2% | MALME-3M melanoma 107% | MDA-MB-231 breast 99.6% | RXF 393 renal 103% | SF-268 CNS 96.2% | SF-295 CNS 101% | SF-539 CNS 92.8% | UACC-257 melanoma 102%

O=C(CNc1nc(-c2cccc([N+](=O)[O-])c2)cs1)Nc1cccc([N+](=O)[O-])c1
inactive: NCI-H322M lung 58.9% | HOP-62 NSCLC 17.3%
active: NCI-H23 lung -29.7% | NCI-H226 lung -35.9% | NCI-H460 lung -15.7% | HOP-92 NSCLC -39.4% | NCI-H522 lung -36.2% | A549/ATCC NSCLC -19% | 786-0 renal -13.6% | COLO 205 colon -30.8% | DU-145 prostate -6.15% | K-562 leukemia 8.33% | MALME-3M melanoma -70.8% | MDA-MB-231 breast -28.8% | SF-268 CNS -4.97% | SF-295 CNS 0.245% | SF-539 CNS -29.6% | UACC-257 melanoma -13%

Cn1ccnc1C(=O)/C=C/C=C/c1ccc(C(=O)Nc2ccc(F)cc2)cc1
inactive: NCI-H23 lung 18.2% | NCI-H226 lung 54.7% | NCI-H322M lung 61.1% | HOP-62 NSCLC 44.7% | NCI-H460 lung 34.2% | HOP-92 NSCLC 82.9% | A549/ATCC NSCLC 56.7% | 786-0 renal 22.8% | COLO 205 colon 32.8% | DU-145 prostate 18.8% | K-562 leukemia 12.6% | MALME-3M melanoma 19.9% | MDA-MB-231 breast 12.3% | SF-268 CNS 22% | SF-295 CNS 59% | UACC-257 melanoma 46.8%
active: NCI-H522 lung 4.66% | RXF 393 renal -25.1% | SF-539 CNS -25.4%

COc1ccc2c(c1)c(CC(=O)[Se]CC#N)c(C)n2C(=O)c1ccc(Cl)cc1
active: NCI-H23 lung -11.3% | NCI-H322M lung -1.05% | NCI-H522 lung -51.3% | A549/ATCC NSCLC -9.27% | COLO 205 colon -24.8% | DU-145 prostate -37.1% | MALME-3M melanoma 6.79% | MDA-MB-231 breast 9.39% | SF-295 CNS -11.7% | SF-539 CNS 9.61% | UACC-257 melanoma -10%
inactive: NCI-H226 lung 29.6% | HOP-62 NSCLC 14.1% | NCI-H460 lung 14.5% | HOP-92 NSCLC 26.3% | 786-0 renal 47.3% | K-562 leukemia 14.5% | SF-268 CNS 35.6%

C#CCOc1ccc(/C=N\Nc2nc(-c3ccc(C)cc3)cs2)cc1OC
inactive: NCI-H23 lung 87.2% | NCI-H226 lung 86.8% | NCI-H322M lung 92.2% | HOP-62 NSCLC 98.5% | NCI-H460 lung 95.5% | HOP-92 NSCLC 73.3% | NCI-H522 lung 74.5% | A549/ATCC NSCLC 88.6% | 786-0 renal 99.2% | COLO 205 colon 94.6% | DU-145 prostate 85.3% | K-562 leukemia 69.6% | MALME-3M melanoma 116% | MDA-MB-231 breast 88.6% | SF-268 CNS 102% | SF-295 CNS 92.4% | SF-539 CNS 96.4% | UACC-257 melanoma 93.3%
